Reference: the supplement of paper PMC11732987, “Enantioselective OTUD7B fragment discovery through chemoproteomics screening and high-throughput optimisation” (Communications Chemistry, 2025)

Key:
Test in all cases: log2 ratio of Biotin-Ahx-Ub-VS probe labelling (fragment/DMSO); higher = less target engagement (more negative = stronger competition), active = hit call of the paper (q ≤ 0.05, log2 ratio ≤ -1)
Details in all cases: compound concentration: 200 uM; treatment time: 3 h
USP19 = molecular target: T1, USP19 (UniProt O94966)
T1 sequence (whole entry): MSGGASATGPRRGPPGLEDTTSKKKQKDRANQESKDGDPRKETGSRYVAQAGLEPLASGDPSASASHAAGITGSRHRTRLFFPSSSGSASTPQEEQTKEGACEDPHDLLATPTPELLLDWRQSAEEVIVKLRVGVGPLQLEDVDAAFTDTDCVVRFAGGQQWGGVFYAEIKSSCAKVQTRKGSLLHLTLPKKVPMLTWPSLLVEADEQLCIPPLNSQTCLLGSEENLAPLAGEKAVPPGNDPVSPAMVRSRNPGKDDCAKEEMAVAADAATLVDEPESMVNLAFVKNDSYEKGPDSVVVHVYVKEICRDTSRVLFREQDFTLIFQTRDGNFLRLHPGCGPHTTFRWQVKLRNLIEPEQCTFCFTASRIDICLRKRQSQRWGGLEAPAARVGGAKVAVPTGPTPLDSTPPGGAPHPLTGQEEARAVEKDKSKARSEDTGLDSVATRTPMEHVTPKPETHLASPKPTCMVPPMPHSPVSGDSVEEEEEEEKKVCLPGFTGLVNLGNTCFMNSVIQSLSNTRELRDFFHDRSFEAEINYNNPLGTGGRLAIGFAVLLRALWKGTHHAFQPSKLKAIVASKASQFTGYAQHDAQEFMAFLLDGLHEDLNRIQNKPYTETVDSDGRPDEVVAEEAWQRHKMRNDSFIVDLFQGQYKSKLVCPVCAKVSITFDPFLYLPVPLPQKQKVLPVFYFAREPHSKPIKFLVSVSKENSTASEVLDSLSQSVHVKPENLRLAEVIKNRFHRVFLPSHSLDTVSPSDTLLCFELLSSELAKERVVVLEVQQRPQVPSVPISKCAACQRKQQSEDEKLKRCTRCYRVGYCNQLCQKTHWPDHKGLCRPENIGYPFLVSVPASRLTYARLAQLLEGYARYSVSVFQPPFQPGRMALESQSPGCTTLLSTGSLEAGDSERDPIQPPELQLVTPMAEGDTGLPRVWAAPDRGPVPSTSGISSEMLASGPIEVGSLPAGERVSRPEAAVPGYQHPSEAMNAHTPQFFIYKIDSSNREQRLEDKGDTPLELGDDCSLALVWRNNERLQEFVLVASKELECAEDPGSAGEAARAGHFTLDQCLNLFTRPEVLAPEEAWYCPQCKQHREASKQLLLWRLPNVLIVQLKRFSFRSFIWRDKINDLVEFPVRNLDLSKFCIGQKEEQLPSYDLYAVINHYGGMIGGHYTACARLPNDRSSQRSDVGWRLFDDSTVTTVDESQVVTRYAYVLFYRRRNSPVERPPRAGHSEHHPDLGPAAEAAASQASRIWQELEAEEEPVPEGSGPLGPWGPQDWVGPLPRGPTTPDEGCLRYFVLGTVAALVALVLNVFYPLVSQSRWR
Method in brief: (§1)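 HEK293T lysate, 495 µg per sample in Tris/CHAPS/IGEPAL buffer with protease inhibitors, was treated in triplicate with fragment at 200 µM or vehicle for 3 h and then with Biotin-Ahx-Ub-VS at 0.5 µM final for 1 h. Labelled DUBs were NeutrAvidin-enriched, digested with LysC and trypsin, and run by diaPASEF LC-MS/MS. Spectronaut label-free quantities were global-median-normalised, and values are average log2 fragment/vehicle ratios by unpaired t-test on proteins with ≥2 unique peptides.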

USP24 = USP24 (UniProt Q9UPU5)
Method in brief: as §1

USP25 = molecular target: T2, USP25 (UniProt Q9UHP3)
T2 sequence (whole entry): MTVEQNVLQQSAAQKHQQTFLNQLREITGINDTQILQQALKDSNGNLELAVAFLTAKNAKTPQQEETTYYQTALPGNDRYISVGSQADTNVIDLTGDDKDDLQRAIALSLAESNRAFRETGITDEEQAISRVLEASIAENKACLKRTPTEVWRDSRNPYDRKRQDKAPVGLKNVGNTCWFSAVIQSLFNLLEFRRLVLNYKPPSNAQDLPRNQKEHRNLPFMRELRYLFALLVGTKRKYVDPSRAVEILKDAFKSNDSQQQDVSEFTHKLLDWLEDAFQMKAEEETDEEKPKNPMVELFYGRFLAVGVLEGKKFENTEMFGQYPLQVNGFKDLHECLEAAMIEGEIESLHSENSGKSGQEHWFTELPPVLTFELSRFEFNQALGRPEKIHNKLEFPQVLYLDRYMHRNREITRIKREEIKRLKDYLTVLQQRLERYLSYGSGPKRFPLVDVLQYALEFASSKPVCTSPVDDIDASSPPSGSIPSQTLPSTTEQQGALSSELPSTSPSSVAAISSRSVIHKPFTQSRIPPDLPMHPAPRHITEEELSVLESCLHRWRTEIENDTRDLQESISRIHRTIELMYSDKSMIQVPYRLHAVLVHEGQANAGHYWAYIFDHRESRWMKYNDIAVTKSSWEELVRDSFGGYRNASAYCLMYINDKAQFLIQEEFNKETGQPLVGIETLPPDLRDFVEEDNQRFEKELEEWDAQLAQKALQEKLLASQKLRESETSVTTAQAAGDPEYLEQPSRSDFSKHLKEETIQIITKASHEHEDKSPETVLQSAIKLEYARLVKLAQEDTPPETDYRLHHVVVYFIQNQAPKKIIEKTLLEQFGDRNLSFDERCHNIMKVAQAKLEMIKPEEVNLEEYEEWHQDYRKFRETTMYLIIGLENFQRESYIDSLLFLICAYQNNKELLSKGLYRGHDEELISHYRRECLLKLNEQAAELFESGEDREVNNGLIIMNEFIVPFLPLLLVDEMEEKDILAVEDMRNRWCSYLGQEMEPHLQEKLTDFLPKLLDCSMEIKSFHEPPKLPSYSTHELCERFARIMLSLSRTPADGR
Method in brief: as §1

USP28 = molecular target: T3, USP28 (UniProt Q96RU2)
T3 sequence (whole entry): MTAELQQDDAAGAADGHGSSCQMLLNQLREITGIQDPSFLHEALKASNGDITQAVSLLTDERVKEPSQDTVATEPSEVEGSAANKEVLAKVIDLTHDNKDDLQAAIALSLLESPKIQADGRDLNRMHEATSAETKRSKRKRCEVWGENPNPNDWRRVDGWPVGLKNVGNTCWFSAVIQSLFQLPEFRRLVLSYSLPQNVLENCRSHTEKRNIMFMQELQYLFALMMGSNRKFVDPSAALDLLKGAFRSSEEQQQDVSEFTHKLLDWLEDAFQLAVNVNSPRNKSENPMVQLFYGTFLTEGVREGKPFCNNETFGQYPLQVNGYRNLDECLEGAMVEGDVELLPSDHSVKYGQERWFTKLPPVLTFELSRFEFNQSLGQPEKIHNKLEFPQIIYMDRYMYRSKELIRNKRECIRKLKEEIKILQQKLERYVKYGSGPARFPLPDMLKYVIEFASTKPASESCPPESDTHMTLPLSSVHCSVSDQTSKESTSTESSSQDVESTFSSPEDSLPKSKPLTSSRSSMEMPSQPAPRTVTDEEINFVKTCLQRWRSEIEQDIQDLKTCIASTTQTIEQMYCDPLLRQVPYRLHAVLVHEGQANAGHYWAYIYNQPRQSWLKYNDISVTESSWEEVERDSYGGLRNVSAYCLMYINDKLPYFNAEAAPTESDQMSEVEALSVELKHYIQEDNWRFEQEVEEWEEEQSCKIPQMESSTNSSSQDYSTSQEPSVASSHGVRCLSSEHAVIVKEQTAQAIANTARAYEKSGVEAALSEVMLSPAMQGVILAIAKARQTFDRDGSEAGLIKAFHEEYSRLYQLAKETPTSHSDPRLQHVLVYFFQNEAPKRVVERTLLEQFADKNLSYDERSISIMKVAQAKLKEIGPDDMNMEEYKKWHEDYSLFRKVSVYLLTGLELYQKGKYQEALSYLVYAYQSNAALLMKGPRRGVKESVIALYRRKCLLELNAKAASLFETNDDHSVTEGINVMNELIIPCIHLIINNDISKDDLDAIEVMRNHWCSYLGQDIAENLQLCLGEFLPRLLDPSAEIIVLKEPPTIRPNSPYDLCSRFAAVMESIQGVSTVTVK
Method in brief: as §1

Measured: log2 ratio of Biotin-Ahx-Ub-VS probe labelling

Sequence of USP24 (Q9UPU5 whole entry): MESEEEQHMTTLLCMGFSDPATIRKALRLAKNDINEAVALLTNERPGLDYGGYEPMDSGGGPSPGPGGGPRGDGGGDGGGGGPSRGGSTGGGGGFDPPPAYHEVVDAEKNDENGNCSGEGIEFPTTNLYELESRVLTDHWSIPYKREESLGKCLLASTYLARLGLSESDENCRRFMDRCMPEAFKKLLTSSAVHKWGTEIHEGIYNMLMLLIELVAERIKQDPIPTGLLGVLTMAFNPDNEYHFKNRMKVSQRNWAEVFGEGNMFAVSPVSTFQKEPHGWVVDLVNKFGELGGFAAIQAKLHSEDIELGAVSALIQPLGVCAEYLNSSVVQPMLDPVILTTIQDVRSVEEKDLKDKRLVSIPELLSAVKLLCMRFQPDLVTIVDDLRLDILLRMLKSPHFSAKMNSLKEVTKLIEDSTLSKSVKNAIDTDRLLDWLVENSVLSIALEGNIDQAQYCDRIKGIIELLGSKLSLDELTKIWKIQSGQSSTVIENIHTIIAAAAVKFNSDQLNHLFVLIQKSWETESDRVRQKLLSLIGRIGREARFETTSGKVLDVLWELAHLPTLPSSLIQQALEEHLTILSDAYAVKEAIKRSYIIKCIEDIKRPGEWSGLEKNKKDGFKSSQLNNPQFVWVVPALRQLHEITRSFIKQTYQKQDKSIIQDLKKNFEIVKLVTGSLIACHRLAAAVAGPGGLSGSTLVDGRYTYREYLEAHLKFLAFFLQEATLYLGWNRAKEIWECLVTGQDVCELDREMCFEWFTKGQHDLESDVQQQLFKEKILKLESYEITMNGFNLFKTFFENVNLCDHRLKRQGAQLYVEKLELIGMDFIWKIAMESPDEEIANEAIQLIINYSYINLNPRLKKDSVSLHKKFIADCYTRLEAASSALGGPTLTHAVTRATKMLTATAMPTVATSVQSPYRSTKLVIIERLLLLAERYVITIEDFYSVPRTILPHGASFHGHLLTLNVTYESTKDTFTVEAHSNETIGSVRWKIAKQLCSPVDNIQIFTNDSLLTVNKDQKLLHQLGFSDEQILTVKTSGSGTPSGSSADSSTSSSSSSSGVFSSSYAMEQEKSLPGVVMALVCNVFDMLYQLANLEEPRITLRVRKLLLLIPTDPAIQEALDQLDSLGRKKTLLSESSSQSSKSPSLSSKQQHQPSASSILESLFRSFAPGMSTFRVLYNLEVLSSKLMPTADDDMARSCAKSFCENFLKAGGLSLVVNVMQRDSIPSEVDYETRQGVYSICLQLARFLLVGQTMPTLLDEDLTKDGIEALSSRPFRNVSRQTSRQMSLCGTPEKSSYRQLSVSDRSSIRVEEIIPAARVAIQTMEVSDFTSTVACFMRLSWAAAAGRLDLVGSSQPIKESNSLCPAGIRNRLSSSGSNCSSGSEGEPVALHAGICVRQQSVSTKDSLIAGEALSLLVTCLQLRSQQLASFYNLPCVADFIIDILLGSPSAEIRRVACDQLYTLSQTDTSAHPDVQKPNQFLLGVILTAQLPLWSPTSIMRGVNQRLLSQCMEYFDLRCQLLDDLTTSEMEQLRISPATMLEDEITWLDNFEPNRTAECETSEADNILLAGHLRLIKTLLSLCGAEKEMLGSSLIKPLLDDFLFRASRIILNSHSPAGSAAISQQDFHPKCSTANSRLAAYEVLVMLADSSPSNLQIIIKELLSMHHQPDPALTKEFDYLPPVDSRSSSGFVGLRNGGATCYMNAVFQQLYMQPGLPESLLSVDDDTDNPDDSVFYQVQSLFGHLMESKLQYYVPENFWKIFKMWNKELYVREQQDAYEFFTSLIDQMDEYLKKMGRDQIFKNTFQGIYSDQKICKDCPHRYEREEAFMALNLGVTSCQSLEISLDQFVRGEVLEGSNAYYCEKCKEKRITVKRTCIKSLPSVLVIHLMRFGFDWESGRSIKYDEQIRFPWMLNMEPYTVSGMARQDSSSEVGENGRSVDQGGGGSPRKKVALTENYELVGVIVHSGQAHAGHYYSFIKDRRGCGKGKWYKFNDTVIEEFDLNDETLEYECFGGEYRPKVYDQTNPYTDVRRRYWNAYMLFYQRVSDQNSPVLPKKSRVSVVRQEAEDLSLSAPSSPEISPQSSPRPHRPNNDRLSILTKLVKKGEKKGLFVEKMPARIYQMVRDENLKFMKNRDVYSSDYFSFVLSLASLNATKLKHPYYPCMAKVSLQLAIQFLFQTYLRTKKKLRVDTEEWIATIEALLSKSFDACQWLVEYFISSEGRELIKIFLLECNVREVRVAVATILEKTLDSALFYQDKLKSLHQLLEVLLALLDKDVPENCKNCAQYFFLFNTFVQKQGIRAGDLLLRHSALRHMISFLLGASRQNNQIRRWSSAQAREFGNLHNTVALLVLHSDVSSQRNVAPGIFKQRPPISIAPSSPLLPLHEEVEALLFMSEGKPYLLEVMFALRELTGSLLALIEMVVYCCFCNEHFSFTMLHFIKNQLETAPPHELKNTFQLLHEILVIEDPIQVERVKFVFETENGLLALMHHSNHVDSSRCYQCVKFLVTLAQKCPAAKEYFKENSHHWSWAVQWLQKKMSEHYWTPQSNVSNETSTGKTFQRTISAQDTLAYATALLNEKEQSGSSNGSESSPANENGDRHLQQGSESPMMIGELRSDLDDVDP

Cl.Cn1nccc1C(NC(=O)CCl)c1ccccc1 (centres undefined)
inactive: USP19 -0.0802 | USP24 -0.00471 | USP25 -0.455 | USP28 -0.472
